16 sequences from the supplement of paper PMC6555819 can be followed below.

Holding throughout (assay): PBM binding z-score (relative to random genomic background probes); higher = stronger binding; sequences stand for … in GC…GCGATTGACAGCGTAGAATGAAGG
For assay [1], the system named is RARb homodimer (NR concentration 270 nM). Summed up:
(§1)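 Binding buffer was PBS pH 7.4 with 2% milk, 0.02% Triton X-100, 1 mM DTT, 0.2 mg/mL BSA and 0.4 mg/ml salmon testes DNA. In it, ligand-free nuclear receptor dimers were incubated 1 h on custom Agilent 4×180K protein-binding microarrays carrying double-stranded probes. Antibodies against each partner (one per run) detected binding, and z-scores were calculated against random background probes after regression normalization of scanned fluorescence.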

Assay [2] deals with RARg:RXRa (NR concentration 270 nM, RXRa partner concentration 90 nM). Put shortly:
as §1

For assay [3], the system named is RARg homodimer (NR concentration 270 nM). Put shortly: as §1
The subject of assay [4] is RXRa DBDmut IVT, anti-RXR (DBD mutation: RXRa K156A/R161A, NR concentration 90 nM). Put shortly:
as §1

In assay [5] the test system is RXRa homodimer (NR concentration 180 nM). Summed up: as §1
In assay [6] the test system is THRa:RXRa (NR concentration 90 nM, RXRa partner concentration 90 nM). Put shortly: as §1
Assay [7] concerns THRa homodimer (NR concentration 90 nM). Put shortly:
as §1

The test system of assay [8] is VDR homodimer (NR concentration 270 nM). Summed up: as §1

In the case of ATCTCTAGGTAAAACTCAGTTCAGTGAAGAACGC, the PBM binding z-score in assay [1] came out at 0.751; in assay [2], 0.623; in assay [3], 0.586; in assay [4], 0.726; in assay [5], 0.153; in assay [6], 1.18. Moreover, the values for the PBM binding z-score in assay [7] and in assay [8] were 0.901 and 2.13, respectively.

As to ACTTACGGGTCAGCGAGGTTATAGCACGCGTATA, the PBM binding z-score turned out to be 3.53 in assay [1]; 4.79 in assay [2]; 4.61 in assay [3]; 1.45 in assay [4]; 4.69 in assay [5]; 3.83 in assay [6]. Moreover, the PBM binding z-score in assay [7] is 1.06; in assay [8] it was 2.44.

Consider TCATATAGGTAAAAGGTGAAGGTCGGTGTGGTAA, for which the PBM binding z-score in assay [1] stood at 2.64; in assay [2] it was 2.21; in assay [3], 1.23; in assay [4], 1.73; in assay [5], 3.05; in assay [6], 1.94. In addition, the results for the PBM binding z-score in assay [7] and in assay [8] were 1.05 and 0.941, respectively.

As for TCAGACAGGTGAAGGTAACTCGGGTACGCAGTCG, the PBM binding z-score was 1.04 in assay [1]; 0.783 in assay [2]; 0.664 in assay [3]; 1.16 in assay [4]; 1.23 in assay [5]; 1.66 in assay [6]. For the same sequence, the PBM binding z-score in assay [7] is 0.72; in assay [8] it was 0.873.

As for TCAGACAGGTGAAGGTAAGTCAGGTACGCAGTCG, the PBM binding z-score in assay [1] is 1.09; in assay [2], 0.505; in assay [3], 0.581; in assay [4], 1.17; in assay [5], 0.716; in assay [6], 0.959. The PBM binding z-score in assay [7] turned out to be 0.538; in assay [8], 0.0228.

Consider CCGGCTGGGGCAAGGTTACCATAACGCACAGCCA, for which the PBM binding z-score was 1.41 in assay [1]; 1.14 in assay [2]; 1.27 in assay [3]; -1.12 in assay [4]; 1.14 in assay [5]; 1.03 in assay [6]. In addition, the PBM binding z-score in assay [7] was -0.0935; in assay [8] it was -0.883.

As for TCGAGTAGGTTAGTCAGGGCATTCAGCCAACATA, the PBM binding z-score was 0.896 in assay [1]; -0.14 in assay [2]; 0.189 in assay [3]; 0.358 in assay [4]; -0.156 in assay [5]; 1.1 in assay [6]. For the same sequence, the PBM binding z-score came out at 0.314 in assay [7] and 0.685 in assay [8].

Take GCGACTGGGGCATCAGCAGGATACCATAACTTAA: the PBM binding z-score was -0.0166 in assay [1]; -0.0136 in assay [2]; 0.464 in assay [3]; -0.418 in assay [4]; -0.172 in assay [5]; 0.271 in assay [6]. Besides, the PBM binding z-score was -0.673 in assay [7] and -0.734 in assay [8].

Regarding TGAATGAGGTTAGAGATCAGGGAACGTGGCGTCG, the PBM binding z-score in assay [1] is 0.675; in assay [2], 1.04; in assay [3], 0.944; in assay [4] it was -0.0534; in assay [5] it was 1.71; in assay [6], 1.39. The PBM binding z-score in assay [7] was 0.0858; in assay [8], -0.315.

With CCTAGTTGGTCAAGATCACACACGCTATAGGTAC, the PBM binding z-score is 0.785 in assay [1]; 0.893 in assay [2]; 1.22 in assay [3]; 0.493 in assay [4]; 0.581 in assay [5]; 0.0913 in assay [6]. The PBM binding z-score was determined as 0.528 in assay [7] and 0.699 in assay [8].

In the case of ACAGGCAGGTGAGTGAAGGTAACTCAGCTGGACG, the PBM binding z-score in assay [1] was 0.0493; in assay [2], -0.184; in assay [3], 0.135; in assay [4], -0.851; in assay [5] it was 0.135; in assay [6], 1.31. For the same sequence, the PBM binding z-score in assay [7] was -0.451; in assay [8], -0.884.

For the sequence CTCGAAAGGTCGTGCTCGGGTGAGTATACCAAAC, the PBM binding z-score in assay [1] was determined as 2.72; in assay [2], 5.23; in assay [3] it was 3.77; in assay [4] it was 1.4; in assay [5], 4.73; in assay [6], 3.75. Moreover, the PBM binding z-score in assay [7] was determined as 0.478; in assay [8], 0.996.

Turning to ATCTCTAGGTAAGACTCAGTTCAGTAAAGAACGC, the PBM binding z-score in assay [1] came out at 0.871; in assay [2], 0.41; in assay [3] it was 0.438; in assay [4], 0.632; in assay [5], 0.0419; in assay [6], 0.985. For the same sequence, the PBM binding z-score in assay [7] was found to be 0.878; in assay [8] it was 1.74.

Regarding GCAGACAGGTGAAGCGCAGGTAACTCAGGGTGGC, the PBM binding z-score was -0.151 in assay [1]; 0.302 in assay [2]; 0.0246 in assay [3]; -0.801 in assay [4]; 0.395 in assay [5]; 0.73 in assay [6]. Further, the PBM binding z-score was -0.688 in assay [7] and -0.755 in assay [8].

As for GGAACGAGGGCATTCGAGCTGATAGCATGGCGAT, the PBM binding z-score in assay [1] is 0.164; in assay [2] it was 0.737; in assay [3] it was 1.2; in assay [4], 2.72; in assay [5] it was 0.444; in assay [6] it was 0.7. Besides, the figures for the PBM binding z-score in assay [7] and in assay [8] were -0.936 and 1.53, respectively.

For GCATATAGGTAATACAAGGTGAAAGTCCGATTGT, the PBM binding z-score in assay [1] amounted to 1.03; in assay [2], 0.625; in assay [3], 0.545; in assay [4] it was 0.387; in assay [5] it was 0.694; in assay [6] it was 4.31. Besides, the figures for the PBM binding z-score in assay [7] and in assay [8] were 1.08 and 0.356, respectively.
